Screening data deposited in PubChem by National Center for Advancing Translational Sciences (NCATS).
In the library only some 2.9% were active in any assay of this set; here they are far more common.
KDM5B inhibitor – inhibitors of human KDM5B histone demethylase; hit rate 2.6% among 220,000; Potency, µM (series often up to 57.7 µM), usual class: inhibitors; Q9UGL1; AID 1347165; KDM5B demethylase, FDH-coupled NADH fluorescence (FDH is formaldehyde dehydrogenase); note: potency is the fitted concentration of half-maximal effect; 0% is about no effect; nearly all actives have a fitted effect of over 70% in size
Target sequence (Q9UGL1 whole entry, looked up): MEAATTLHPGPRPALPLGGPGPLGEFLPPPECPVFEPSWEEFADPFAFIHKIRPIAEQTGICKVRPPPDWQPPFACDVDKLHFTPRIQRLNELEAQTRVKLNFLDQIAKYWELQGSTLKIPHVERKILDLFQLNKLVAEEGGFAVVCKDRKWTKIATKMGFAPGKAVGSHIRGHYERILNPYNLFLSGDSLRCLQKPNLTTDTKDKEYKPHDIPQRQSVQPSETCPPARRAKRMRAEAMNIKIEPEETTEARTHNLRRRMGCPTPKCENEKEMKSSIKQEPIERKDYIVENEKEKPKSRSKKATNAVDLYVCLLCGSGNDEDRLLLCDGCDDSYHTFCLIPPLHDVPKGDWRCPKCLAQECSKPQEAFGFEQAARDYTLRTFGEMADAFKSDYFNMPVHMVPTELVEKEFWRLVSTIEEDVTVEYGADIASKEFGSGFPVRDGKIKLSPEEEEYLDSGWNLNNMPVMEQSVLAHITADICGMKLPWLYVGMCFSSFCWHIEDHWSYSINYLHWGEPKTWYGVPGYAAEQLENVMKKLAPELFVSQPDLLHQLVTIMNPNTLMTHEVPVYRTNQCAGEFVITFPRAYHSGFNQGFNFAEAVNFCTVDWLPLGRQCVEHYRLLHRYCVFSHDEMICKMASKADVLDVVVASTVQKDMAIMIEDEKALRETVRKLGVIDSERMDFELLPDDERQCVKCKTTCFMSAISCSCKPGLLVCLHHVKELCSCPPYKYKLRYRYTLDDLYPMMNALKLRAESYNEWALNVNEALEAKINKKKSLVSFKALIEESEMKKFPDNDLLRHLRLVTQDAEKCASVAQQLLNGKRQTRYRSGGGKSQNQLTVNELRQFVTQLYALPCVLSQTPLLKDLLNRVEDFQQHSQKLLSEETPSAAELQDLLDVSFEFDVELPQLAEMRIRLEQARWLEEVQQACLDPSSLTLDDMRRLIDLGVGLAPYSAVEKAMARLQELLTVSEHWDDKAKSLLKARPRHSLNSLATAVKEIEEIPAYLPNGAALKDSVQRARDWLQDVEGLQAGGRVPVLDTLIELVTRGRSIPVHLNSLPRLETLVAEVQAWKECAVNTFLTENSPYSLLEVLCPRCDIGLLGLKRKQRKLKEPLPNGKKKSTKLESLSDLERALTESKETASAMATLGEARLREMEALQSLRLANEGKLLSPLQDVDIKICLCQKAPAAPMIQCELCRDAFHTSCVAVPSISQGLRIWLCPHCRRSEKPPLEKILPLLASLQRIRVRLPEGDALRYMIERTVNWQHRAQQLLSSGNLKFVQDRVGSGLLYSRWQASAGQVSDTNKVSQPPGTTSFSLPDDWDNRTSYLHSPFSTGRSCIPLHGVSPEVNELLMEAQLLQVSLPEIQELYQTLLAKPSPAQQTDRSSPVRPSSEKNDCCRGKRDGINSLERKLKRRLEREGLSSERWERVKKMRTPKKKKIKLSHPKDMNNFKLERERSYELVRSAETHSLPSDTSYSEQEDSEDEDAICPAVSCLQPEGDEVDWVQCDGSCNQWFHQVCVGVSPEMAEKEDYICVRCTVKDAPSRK
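qHTS format, multiple compound concentrations. Buffer 50 mM HEPES pH 7.5/0.01% Tween-20; 200 nM KDM5BΔAP final; 10 min compound preincubation; substrate-mix levels 12.5 µM peptide, 25 µM α-KG, 0.25 mM NAD⁺; 30 min RT; ΔRFU.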
IP6K1 inh – inhibitors of human IP6K1 | Q92551 | IP6K1 kinase, ADP-Glo luminescence, 2 h; hits give low values | activity change, % (series mostly up to about 58 µM) | hit rate 0.81% among 140,000; in the data active = activity change below about -25%; note: % is set by controls: 0 for no effect and ±100 for the full control effect
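ADP-Glo luminescence measures ADP made by human IP6K1 during a 2 h RT reaction with ATP/IP6 (mix at 1.3 mM/130 uM); top library doses 57.5 and 19.1 uM final.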
HEK293 viab – counter-screen for SNCA expression inhibitors: cell viability. Potency, µM (top dose mostly 57.1 µM), without a hit: at the highest dose activity change, negative = cytotoxicity, most hits filed as cytotoxic. HEK-293-SNCA-luc viability, GF-AFC fluorescence, 24 h. hit rate 0.12% among 150,000;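 note: potency is the fitted concentration of half-maximal effect; 0% = DMSO-treated cells and -100% = medium-only wells without cells; nearly all actives have a fitted effect of over 30% in size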
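Cytotoxicity counterscreen: after 24 h compound treatment of genome-edited SNCA-luciferase HEK-293 cells, live-cell protease substrate GF-AFC read by fluorescence after 30 min; activity scaled between DMSO (0%) and medium-only (-100%), curves Hill-fitted.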
SNCA expr inh – reduces expression of the alpha-synuclein gene; HEK-293 SNCA-luciferase knock-in, luminescence, 24 h; Potency, µM (top dose mostly 57.2 µM), for inactives: at the top dose activity change, negative = inhibition, usual class: inhibitors; hit rate 0.17% among 140,000; AID 1671194;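 note: potency is the fitted concentration of half-maximal effect; plate controls were DMSO cells for no effect and cell-free wells for full effect; nearly all actives have a fitted effect of over 45% in size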
Numbers without * were called inactive; i = inactive; ? = inconclusive; . = no result given; [ ] = dose if it differs, or a comment. Unless noted, calls come from the whole dose curve; as a rule, active = well fitted curve in the direction sought with a large enough effect; inconclusive = small, poorly fitted or top-dose-only effect, or another doubt; inactive = no such curve, though single readings can be large; an effect the other way counts as inactive or inconclusive.

SMILES	KDM5B inhibitor	IP6K1 inh	HEK293 viab	SNCA expr inh
COc1ccc(NC(=O)C2(C)CCCc3cnc(N(C)C)nc32)cn1 (centres undefined)	35µM*	6	-25%[87.6 µM]	-18%[87.6 µM]
O=C(NCc1ccc(Cl)cc1)c1ccc2ccnn2c1	35µM*	-1	-5%[87.6 µM]	-4%[87.6 µM]
CC(Sc1ccc2c(c1)OCCCO2)C(=O)c1c[nH]c2ccccc12 (centres undefined)	i	.	.	.
Cc1ccc(-c2nc3cnccn3c2NCCC(=O)N(C)C)cc1	28µM*	17	?	4%
Cc1ccsc1C(=O)N[C@@H]1CN(c2ncccn2)C[C@H]1CN(C)C	32µM*	11	0%	3%
O=C(C1CC(=O)N(c2n[nH]c3cccc(F)c23)C1)N1CCN(c2ccc(Cl)cc2)CC1 (centres undefined)	22µM*	-8	-10%	-24%
CCCCNC(=O)Cc1n[nH]c(=O)c2ccccc12	i	.	.	.
O=C(O)Cn1ccc2cc(OCc3cccc(-c4ccc(F)c(Cl)c4)c3)cnc21	40µM*	-11	3%[87.6 µM]	10%[87.6 µM]
COc1cccc(Nc2nc(-c3ccc(CNC(C)=O)cc3)cs2)c1	i	.	.	.
C=CCOc1c(OC)ccc2c1CN(Cc1ccco1)C(=O)CCN2CC(O)COc1ccc(OC)cc1 (centres undefined)	.	-3	.	.
Cc1cccc(C)c1-c1nc(C(=O)N2CCCC2)n2ccccc12	40µM*	11	2%[87.6 µM]	0%[87.6 µM]
CC(C)NC(=O)N[C@H]1CCN2C(=O)c3cc(/C=C/c4ccccc4)ccc3NC(=O)[C@H]12	35µM*	-9	1%[87.6 µM]	10%[87.6 µM]
Cc1ccccc1-c1cnc2[nH]cc(CC(=O)N3CCOCC3)c2c1	35µM*	-17	-11%[87.6 µM]	-18%[87.6 µM]
COc1ccc(NC(=O)Cn2c(=O)n(-c3ccc(C)c(C)c3)c(=O)c3c4c(sc32)CCCCC4)cc1Cl	i	-33*	?	42%
Cc1ccc(S(=O)(=O)Nc2ccc(-c3cn4ccsc4n3)cc2)s1	i	.	.	.
CNC(=O)CCn1ncc2cc(OCc3ccccc3-c3cccc(C)c3)ccc21	35µM*	16	?	1%[87.6 µM]
O=C(NCc1ccc(F)cc1F)c1cc2n(n1)CC(c1ccc3c(c1)OCO3)OC2 (centres undefined)	28µM*	5	-9%	7%
O=C(NCCCO)c1ccc2c(c1)C1(CCN(CC3CC3)C1)CN2Cc1ccccc1 (centres undefined)	35µM*	-6	4%[87.6 µM]	-3%[87.6 µM]
O=C(c1cc(C2CC2)[nH]n1)N1CC(F)(F)C[C@H]1c1nc(C2CC2)no1	i	1	3%	-14%
O=C(Nc1ccc(I)cc1C(F)(F)F)c1cc(Cl)ccc1Cl	i	.	.	.
CCOc1ccc(C(c2c(C)[nH]n(-c3ccccc3)c2=O)c2c(C)[nH]n(-c3ccccc3)c2=O)cc1OC	?	-30*	?	35%
Cn1ncc2c(C(=O)NCc3ccccc3)cc(-c3cccnc3)nc21	.	14	4%	110%
COc1cccc(-c2ncc3c(n2)OCCN(Cc2ccccc2)C3=O)c1	35µM*	-6	-2%[87.6 µM]	14%[87.6 µM]
N=C(N)Cc1ccccc1	i	.	.	.
CCOc1ccc(C(C)(C)C)cc1S(=O)(=O)NCc1ccco1	i	.	.	.
SMILES	KDM5B inhibitor	IP6K1 inh	HEK293 viab	SNCA expr inh
CC(=O)N1CCC(NC[C@@H]2C=C(C)[C@H](Cc3nc4ccccc4[nH]3)C[C@H]2C(C)C)CC1	i	2	?	-21%[87.6 µM]
COc1ccc(-c2c(C(=O)NCCc3ccccc3)nc3sccn23)cc1	.	1	-18%	-2%
CCn1cc(S(=O)(=O)N2CC3(CCCCC3)CC2COc2ccc(OC)cc2)cn1 (centres undefined)	.	14	-20%	?
CC1(C(=O)NCC2CCCO2)CCc2cnc(NCc3ccccc3)nc21 (centres undefined)	40µM*	2	0%[87.6 µM]	-26%[87.6 µM]
Cc1ccc(-n2ncnc2-c2cc3c(n(-c4ccc(C)cc4)c2=O)CC(C)(C)CC3=O)cc1	i	.	.	.
C1=C(c2cc(-c3cccc(N4CCOCC4)c3)cn3cncc23)CCOC1	?	-2	-1%[87.6 µM]	25%[87.6 µM]
CC(C)NC(NC(=O)c1cccs1)C(Cl)(Cl)Cl (centres undefined)	i	.	.	.
CNC(=O)c1cc(C2CC2)nc2c1c(C1CCCN(C(=O)c3ccccc3)C1)nn2C (centres undefined)	.	-11	.	.
Cc1cccc(CS(=O)(=O)CC2Nc3ccc(C(=O)NCc4ccccc4)cc3NC2=O)c1 (centres undefined)	?	14	2%	?
